Experimental data: PubChem BioAssay AID2158 (National Center for Advancing Translational Sciences (NCATS), 2009)
Several values for one entry are separate records, joined by “and”; a condition that tells them apart may be missing. Equal values may be shown once. Records with an inconclusive call do not appear. Activity calls are given as the source filed them. Calls come from the whole dose curve; as a rule, active = well fitted inhibition curve with a large enough effect; inconclusive = small, poorly fitted or top-dose-only effect; inactive = no such curve, though single readings can be large or run the other way.

molecular target: Cruzipain (Trypanosoma cruzi) (UniProt P25779); assay: Confirmation qHTS Assay for Inhibitors of Cruzain; details: purified cruzain, Z-FR-AMC fluorescence, 0.01% Triton; note: nearly all actives have a fitted effect of over 40% in size;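 for activity change, negative = inhibition: plate controls were uninhibited enzyme control for no effect and buffer wells lacking enzyme for full effect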
Sequence (P25779 123-467 limits assumed): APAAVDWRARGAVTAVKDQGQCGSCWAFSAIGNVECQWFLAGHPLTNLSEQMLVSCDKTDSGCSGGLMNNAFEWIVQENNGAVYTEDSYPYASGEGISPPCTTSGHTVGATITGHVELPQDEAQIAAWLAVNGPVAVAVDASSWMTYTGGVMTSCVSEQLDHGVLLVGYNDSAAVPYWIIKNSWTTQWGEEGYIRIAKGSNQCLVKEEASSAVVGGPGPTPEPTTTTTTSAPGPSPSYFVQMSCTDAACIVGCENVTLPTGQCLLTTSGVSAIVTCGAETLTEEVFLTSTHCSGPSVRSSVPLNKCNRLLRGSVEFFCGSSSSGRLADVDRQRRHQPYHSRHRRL
How it was run: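 Reaction progress from the 60 s rise in AMC fluorescence (ex 360, em 450 nm) after adding 2 uM Z-FR-AMC. Before this, 1.5 nM cruzain sat 15 min at room temperature with compound in pH 5.5 acetate buffer with 5 mM DTT and 0.01% Triton X-100.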
Potency is the fitted concentration of half-maximal effect.

Structure (SMILES) | activity change, negative = inhibition | Potency
CN1CCN(c2ncc3ncc(=O)n(-c4ccccc4)c3n2)CC1 | -20% (inactive) | 
O=C(Cc1ccccc1)NCC(=O)OCC(=O)c1ccc2ccccc2c1 | -9.73% (inactive) | 
O=C(NCCc1nc2ccccc2n1CCCOc1cccc2ccccc12)C1CCCCC1 |  | 2.24 µM (active)
O=C(CNC(=O)Cc1ccccc1)NCC(=O)OCC(=O)c1cccc2ccccc12 | -13% (inactive) | 
N#Cc1c(-c2ccccc2)cc(-c2ccco2)c(C#N)c1N | -11% (inactive) | 
CCCN(CCC)c1nc(C#N)nc(N(CCC)CCC)n1 |  | 3.55 µM (active)
O=C(CNC(=O)c1ccc(Cl)cc1Cl)OC(C(=O)Nc1cc(C(F)(F)F)ccc1Cl)c1ccccc1 (centres undefined) |  | 7.08 µM (active)
COc1ccc(NC(=O)C(OC(=O)CNC(=O)c2ccccc2)c2ccccc2)c(C)c1 (centres undefined) |  | 8.91 µM (active)
O=C(COC(=O)CNC(=O)c1ccccc1)Nc1cc(C(F)(F)F)ccc1Cl |  | 11.2 µM (active)
CCN(Cc1ccccc1)c1nc2c(S(=O)(=O)c3ccccc3)nnn2c2ccc(Cl)cc12 | -6.48% (inactive) | 
Cc1cccc(C(=O)NCC(=O)OCC(=O)c2ccc3ccccc3c2)c1 |  | 12.6 µM (active)
CCOC(=O)C(C(=O)OCC)N(C#N)c1nc(SC)nc(N(C)C)n1 |  | 5.01 µM (active)
Cc1ccccc1OCCn1c(CCNC(=O)C2CCCCC2)nc2ccccc21 |  | 631 nM (active) and 1 µM (active)
CCc1ccc2[nH]c(=O)c(CN(Cc3ccccc3)Cc3nnnn3C(C)(C)C)cc2c1 | -22.1% (inactive) | 
O=C(CNC(=O)c1cccc(Cl)c1)OC(C(=O)Nc1cc(C(F)(F)F)ccc1Cl)c1ccccc1 (centres undefined) |  | 12.6 µM (active)
O=C(NCc1ccc2c(c1)OCO2)c1ccc2c(c1)N(Cc1c(F)cccc1Cl)C(=O)c1ccccc1S2 | 3.42% (inactive) | 
C=CC(=O)c1ccc2ccccc2c1 |  | 25.1 µM (active)
O=C(CNC(=O)c1ccccc1)OC(Cc1ccccc1)C(=O)Nc1cc(C(F)(F)F)ccc1Cl (centres undefined) |  | 7.08 µM (active)
CCSc1nnc(NC(=O)/C=C/c2ccc3c(c2)OCO3)s1 | -48.4% (inactive) | 
Cc1ccccc1OCC(=O)NCC(=O)OCC(=O)c1ccc(Br)cc1 |  | 35.5 µM (active)

Structure (SMILES) | activity change, negative = inhibition | Potency
N#Cc1nc(Nc2ccc3ccccc3c2)nc(NC2CCCC2)n1 |  | 1.26 µM (active)
Cc1nc2cc(-c3ccccc3)nn2c(C)c1CCC(=O)N1CCN(c2ccccc2)CC1 | -13% (inactive) | 
CC(C)CC(O)C(=O)Nc1cc(C(F)(F)F)ccc1Cl (centres undefined) | -12% (inactive) | 
N#Cc1nc(Nc2cccc(F)c2)nc(NC2CCCC2)n1 |  | 0.0794 µM (active)
C[C@H](CCC(=O)O)[C@H]1CC[C@@H]2[C@@H]3[C@@H](O)C[C@H]4C[C@@H](O)CC[C@@]4(C)[C@H]3CC[C@@]21C | 2.73% (inactive) | 
CCc1ccc(OCCn2c(CCNC(=O)C3CCCCC3)nc3ccccc32)cc1 |  | 2.24 µM (active)
CCN(c1ccccc1)c1nc(N)nc(C#N)n1 |  | 14.1 µM (active)
N#Cc1nc(N2CCCCC2)nc(N2CCCCC2)n1 |  | 8.91 µM (active)
COc1ccc(Nc2nc(C#N)nc(NC3CCCC3)n2)cc1 |  | 0.447 µM (active)
COc1ccccc1CCNC(=O)CNC(=O)Cc1cccc2ccccc12 | 5.36% (inactive) | 
O=C(NCCc1nc2ccccc2n1CCCOc1ccc(Cl)cc1)C1CCCCC1 |  | 0.891 µM (active)
Cc1ccc2[nH]c(=O)c(CN(CCO)Cc3nnnn3Cc3ccco3)cc2c1 | -3.64% (inactive) | 
O=C(c1ccco1)N1CCN(c2ncnc3c2[nH]c2ccc(Cl)cc23)CC1 | -37.6% (inactive) | 
O=C(CNC(=O)c1ccccc1)OC(CCc1ccccc1)C(=O)Nc1cc(C(F)(F)F)ccc1Cl (centres undefined) |  | 7.94 µM (active)
O=C(NCc1nnc(-c2cc3ccccc3[nH]2)o1)c1ccccc1 | -2.11% (inactive) | 
CCN(CC)c1nc(C#N)nc(N(CC)CC)n1 |  | 17.8 µM (active) and 14.1 µM (active)
Clc1ccccc1-c1nn2c(-c3cc(-c4ccccc4)n[nH]3)nnc2s1 | -2.56% (inactive) | 
N#CN1CCC(NC(=O)c2ccc(C(F)(F)F)cc2)CC1 | -6.84% (inactive) | 
O=C(COC(=O)CNC(=O)c1ccccc1Cl)Nc1ccccc1Cl |  | 3.55 µM (active)
